Sampled rows, rich in hits. Any-hit rate of the full collection: about 11%.
USP28 block: inhibitors of human USP28 deubiquitinase; Ubiquitin carboxyl-terminal hydrolase 28 (Homo sapiens), Q96RU2; purified USP28, Ub-rhodamine cleavage fluorescence, 30 min; inhibition, % at 25 µM; hit rate 3% among 47,000
USP17 block: inhibitors of human USP17 deubiquitinase | Ubiquitin carboxyl-terminal hydrolase 17-like protein 5 (Homo sapiens), A8MUK1 | purified USP17, Ub-rhodamine cleavage fluorescence, 3 h | inhibition, % at 50 µM | hit rate 6.5% among 47,000 | AID 1645855, 2021
Target sequence (A8MUK1 whole entry, looked up): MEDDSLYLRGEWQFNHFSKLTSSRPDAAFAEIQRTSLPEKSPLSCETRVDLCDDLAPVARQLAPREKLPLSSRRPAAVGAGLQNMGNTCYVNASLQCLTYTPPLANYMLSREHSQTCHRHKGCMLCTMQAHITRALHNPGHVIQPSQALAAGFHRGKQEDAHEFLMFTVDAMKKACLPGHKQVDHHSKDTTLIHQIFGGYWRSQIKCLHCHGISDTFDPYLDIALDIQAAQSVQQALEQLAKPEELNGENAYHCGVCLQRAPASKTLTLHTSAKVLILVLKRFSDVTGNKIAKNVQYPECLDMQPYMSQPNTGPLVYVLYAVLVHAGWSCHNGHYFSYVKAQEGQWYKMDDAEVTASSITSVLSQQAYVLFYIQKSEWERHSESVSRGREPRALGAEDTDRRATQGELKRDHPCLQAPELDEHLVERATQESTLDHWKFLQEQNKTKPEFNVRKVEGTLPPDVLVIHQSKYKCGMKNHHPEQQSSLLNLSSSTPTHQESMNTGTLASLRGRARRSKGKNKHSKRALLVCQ
USP30 inh: inhibitors of human USP30 deubiquitinase | Ubiquitin carboxyl-terminal hydrolase 30 (Homo sapiens), Q70CQ3 | purified USP30, Ub-rhodamine cleavage fluorescence | inhibition, % at 25 µM | hit rate 5.3% among 47,000 | AID 1645860, 2021
Active calls of the source: *; . = not tested or not shown. Cut-off read from the data, not from the text of the source: active = inhibition above about 30%; inactive = the rest.

SMILES	USP28 block	USP17 block	USP30 inh
COC(=O)c1cc(O)cc(OC)c1C(=O)c1c(O)c(Cl)c(C)c(Cl)c1O	14.9	17.9	10.3
Cc1ccc(OCC(=O)Nc2c(C)nc3sccn3c2=O)c(C)c1	10.9	3.0	-30.8
Cc1sc2nc(SCC(=O)Nc3ccccc3O)n(Cc3ccco3)c(=O)c2c1C	11.9	13.3	14.8
COC(=O)c1ccccc1NC(=O)CSc1nc(C)nc2c1oc1ccccc12	-6.0	45.3*	8.2
CN(C)c1ccc(CN2CCc3nc(-c4ccncc4)[nH]c(=O)c3C2)cc1	6.5	7.4	-12.2
COc1ccccc1C1CN2C(=O)N(c3ccccc3C)C(=O)[C@]2(C)c2[nH]c3ccccc3c21 (some centres not stated)	9.7	4.5	22.4
Cc1ccc(-c2nc(C(N)=O)c3[nH]c(=O)n(CCc4ccccc4)c3n2)o1	-12.0	-12.8	-56.5
COc1cc2ccccc2cc1C(=O)NCc1ccccc1	26.2	17.2	27.4
CCNc1cc(C)nc(N2CCN(C(=O)c3cccc4ccccc34)CC2)n1	6.5	-0.4	3.2
O=C(Cn1c(=O)ccn(Cc2ccccc2)c1=O)NCc1ccco1	-2.1	-3.9	-18.0
CC(=O)Nc1ccc(CN2CCN(c3cnn4c(C5CC5)nnc4c3)CC2)cc1	10.2	10.1	32.7*
CCCc1cc(C2CCCN2C(=O)c2cc(-c3ccccc3)no2)no1 (configuration not stated)	9.3	19.8	32.0*
O=C(COc1ccc2c(c1)OCO2)Nc1ccc2c(c1)OCCO2	35.9*	-21.1	-22.1
O=C(CN(C(=O)c1ccc(-c2ccccc2)[nH]1)c1ccc(Cl)cc1)NC1CCCC1	-19.0	0.0	-23.9
Cc1ccc(NC(=O)Cn2cc(-c3nc(C4CC4)no3)ccc2=O)cc1C	1.1	18.0	-24.2
CN1CCN(CCNC(=O)C2CCN(c3nc4cccnc4n(C)c3=O)CC2)CC1	6.1	1.8	13.0
Cc1cc(OCC(=O)Nc2cccc(C#N)c2)nc(N2CCCCC2)n1	-1.3	-14.3	-30.1
Cc1ccsc1/C=C1\CCn2c1nc1cc(C(=O)O)ccc1c2=O	-15.1	-138.0	-106.6
O=C1O[C@@H]2C[C@H]3C[C@@H]2[C@@H]1[C@H]3C(=O)N1CCN(c2cccc(Cl)c2)CC1	-0.1	0.5	4.5
CC(Nc1ccc(Oc2ccccc2)cc1)C(=O)Nc1ccc2c(c1)OCO2 (configuration not stated)	9.5	21.5	30.1*
COCCN1CCc2cc(C(=O)N3CCCC3)c(NC(C)C)nc2CC1	-89.7	-112.6	-196.7
CC1CCN(c2c(S(=O)(=O)c3ccccc3)cnc3ccc(F)cc23)CC1	2.9	-2.6	7.2
COc1ccccc1CNC(=O)c1noc2c1CCc1sccc1-2	28.9	26.1	30.1*
Cc1nn(-c2cc(N3CCCC3)ncn2)c(C)c1CCC(=O)NCCc1ccccc1	0.0	-3.2	8.8
COc1cccc(C2CCNc3ccccc3N2)c1 (configuration not stated)	-23.0	36.0*	-133.9
SMILES	USP28 block	USP17 block	USP30 inh
Cc1cc(C)c2c(NC(=O)c3cccc4ccccc34)nn(C)c2n1	-4.0	49.5*	16.8
Cn1nccc1C(=O)NC1CC2(CCOCC2)Oc2ccccc21 (configuration not stated)	6.9	11.5	14.3
Cc1ccc(C)c(NC(=O)c2cc(=O)n(C)c3c2c(=O)n(C)c(=O)n3C)c1	-10.3	-9.1	-28.7
Cc1ccc(NC(=O)Cn2c(Nc3ccc(F)cc3)nc(C)cc2=O)cc1	9.9	77.6*	66.7*
COc1ccc(S(=O)(=O)NC2(C(F)(F)F)C(=O)NC(C)=C2C#N)cc1 (configuration not stated)	-11.4	-8.2	-14.6
CC(C)c1nnc(-c2cnc3onc(C4CCCC4)c3c2)o1	-7.8	-3.8	-33.7
c1cc2[nH]ncc2cc1CC1CNCCOC1 (configuration not stated)	10.9	14.7	23.8
COc1ccccc1-c1cc2n(n1)CCN(C(=O)c1cc3ccccc3n1C)C2	4.1	-8.7	-23.6
CNC(=O)Cc1ccc(NC(=O)/C=C/c2cn(-c3ccccc3)nc2-c2ccc(F)cc2)cc1	-4.4	4.4	-1.9
Cc1cccc(N2CCN(Cc3cc(=O)n4ccsc4n3)CC2)c1C	-13.0	-2.1	-176.6
O=C(Cn1nnc2ccccc21)Nc1nc(-c2ccc3c(c2)CCN3C(=O)c2ccccc2F)cs1	9.8	54.3*	11.5
CCCC[C@H]1OC(=O)[C@@H]2[C@H]1OC(=O)[C@H]2C	-11.0	-61.5	-57.6
c1ccc(Cc2nn3c(-c4cccnc4)nnc3c3ccccc23)cc1	4.3	61.9*	7.6
Cc1ccc(CNC(=O)CN2C(=O)CSc3cccn3-c3ccccc32)cc1	-0.7	.	-14.8
Cc1cc(F)ccc1NC(=O)C1CCN(c2cnc(N3CCCCC3)nc2)CC1	33.2*	-12.1	-7.2
O=C(NCc1ccc(F)cc1)c1cccc(Nc2nc3ccccc3n3cnnc23)c1	74.8*	71.7*	80.3*
Cc1cccc(NC(=O)Cn2c(C)cc(=O)n3nc(-c4cccs4)nc23)c1	3.1	47.5*	10.0
CC1CCN(c2nc(F)c3c(c2F)S(=O)(=O)CCN3Cc2ccccc2)CC1	6.2	47.6*	-9.9
COC(=O)c1ccc(C(=O)Nc2ccncc2NC(=O)c2ccc(C(=O)OC)cc2)cc1	.	21.0	.
O=C(Nc1cccc(S(=O)(=O)N2CCOCC2)c1)C1Cc2ccccc2CN1C(=O)c1ccco1 (configuration not stated)	-17.9	.	-169.1
O=C(c1ccc2ccccc2c1)N1CCN(c2ncnc3c2nnn3Cc2ccccc2)CC1	8.6	-0.1	28.9
Cc1ccc(Cn2cc(SCC(=O)Nc3ccc(F)cc3F)c3ccccc32)cc1	5.5	31.8*	21.5
Clc1cccc(-c2nnc(CN3CCN(c4ccccc4)CC3)o2)c1	-0.2	-6.1	-4.7
O=C(CCc1nnc2n(Cc3ccc(Cl)cc3)c(=O)c3ccccc3n12)N1CCN(c2ccccn2)CC1	62.0*	51.6*	83.4*
CN1[C@@H](CCC(=O)N2CCN(c3ccccn3)CC2)CNC(=O)[C@@H]2[C@H]1CCN2Cc1ccc(CO)o1	-12.7	-10.0	-24.1
SMILES	USP28 block	USP17 block	USP30 inh
Cc1nc(-c2ncc[nH]2)cc(C2CCCN(C(=O)CC(C)(C)C)C2)n1 (configuration not stated)	-3.4	4.1	0.1
CS(=O)(=O)N(Cc1ccccc1Br)c1ccc2c3c(cccc13)CC2	6.4	11.1	22.9
CC(=O)c1cccc(NC(=O)CCc2nnc3ccc(N4CCCC4)nn23)c1	-15.0	13.5	-2.8
Cn1nc(C(=O)N2CCN(c3ccccn3)CC2)c2c1-c1ccsc1CC2	1.7	0.4	-4.3
CCOC(=O)c1ccc(NC(=O)COc2cccc3c2CCN(Cc2cccnc2)C3=O)cc1	31.8*	4.3	3.7
Cc1cccc(S(=O)(=O)Nc2ccc(CCc3nc4ccc(C)cc4[nH]3)cc2)c1	35.8*	-1.0	0.9
Cc1cccc(CNc2nnc(-c3nc(C4CC4)no3)c3ccccc23)c1	18.0	8.9	26.2
CC(=O)Cn1cnc2cc(-c3ccccc3)sc2c1=O	-142.6	-99.8	-387.1
COc1ccccc1Cn1c(C2CCCN2C(C)=O)nc2ccccc21 (configuration not stated)	.	9.8	.
COc1ccccc1NC(=O)N1C[C@@H]2c3nccn3-c3ccccc3[C@@H]2C1	-1.7	-6.9	0.6
